Experimental data published in PubChem BioAssay (NCI).
The panel holds about 83,000 compounds, 20% with a hit somewhere; the sample as a whole holds those more often.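 Treatment: one concentration, 48 hours, 96-well format. Scoring: percent growth, with anything below 10 considered active.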 The source made the active and inactive calls.

Test system: HL-60(TB) leukemia
Experiment: NCI-60 one-dose screen, 48 h (100 = growth as untreated, 0 = no growth, -100 = all killed)
Conditions: 10 µM unless noted

Row | Compound | growth
1 | CCCN1C(=O)CSC1=Nc1ccc2cc3ccc(N=C4SCC(=O)N4CCC)cc3nc2c1 | 8.32% (active)
2 | O=C1CCC2=C3C4CCCCC4C(=O)C4CCCC(OC2C1)C34 (stereo not given) | -17.1% (active)
3 | O=C(N=Nc1c(O)[nH]c2ccccc12)Nc1ccc(Cl)cc1 | 38.9% (inactive)
4 | CCN(CC)CC(=O)Nc1c(C)ccc(N)c1C | 74.2% (inactive)
5 | CC1=C(NCCN2CCCC2)C(=O)c2c(OCc3cccc(Cl)c3)cccc2C1=O | 94.1% (inactive)
6 | CC(=O)OCC(=O)C1(O)C(C)CC2C3C=C(C)C4=Cc5c(cnn5-c5ccccc5)CC4(C)C3C(O)CC21C (stereo not given) | 14.7% (inactive)
7 | Nc1ncn([C@@H]2O[C@H](CO)[C@@H](O)C2(F)F)c(=O)n1 | 25.2% (inactive)
8 | CC/C(=C(\CC)c1ccc(OCCN(CC)CC)cc1)c1ccc(OCCN(CC)CC)cc1 | -3.52% (active)
9 | COC(=O)C(C)[C@H]1CC[C@@H]2[C@]1(C)CC=C1[C@]23C=C[C@]2(C[C@@H](OC(C)=O)CC[C@]12C)C(C(=O)OC)C3C(=O)OC (stereo not given in full) | 66.9% (inactive)
10 | CN(Cc1cc(Br)cc(Br)c1O)Cc1cc(Br)cc(Br)c1O | 22.7% (inactive)
11 | C=C1C(=O)O[C@H]2[C@H]1CC/C(COC(=O)NCc1ccc(Cn3c(=O)sn(CCCI)c3=O)cc1)=C\CC[C@@]1(C)O[C@@H]21 | -9.41% (active)
12 | COc1ccc(/C(C#N)=C/c2ccccc2OC)cc1 | -0.826% (active)
13 | NC(=S)N/N=C/c1ccc(OC(=O)COc2cc(Cl)c(Cl)cc2Cl)cn1 | 47.1% (inactive)
14 | Cc1nn(-c2ccccc2)c(Oc2ccccc2)c1/C=N/NC(=O)Cn1c(=O)sc2ccccc21 | 5.9% (active)
15 | OCc1cc(CN2CCCCC2)c(O)c2ncccc12 | 33.2% (inactive)
16 | O=C(/C=C\c1ccc2c(c1)OCO2)/C=C/c1ccc2c(c1)OCO2 | 42.8% (inactive)
17 | COC(=O)/C=C1/SC(=NCc2ccccc2)N(CCc2c[nH]c3ccccc23)C1=O | 79.8% (inactive)
18 | Cc1c(C(=O)CCl)c(=O)n(-c2ccccc2)n1C | 56.9% (inactive)
19 | O=c1[nH]cnc2c1C(c1ccc(Br)cc1)c1sc3c(F)cccc3c1O2 (stereo not given) | 99.4% (inactive)
20 | COc1ccc(S(=O)(=O)Oc2ccc(-c3sc4cc(OS(=O)(=O)c5ccc(OC)cc5)ccc4c3C(=O)c3ccc(OCCN4CCCCC4)cc3)cc2)cc1 | 91.1% (inactive)

Row | Compound | growth
21 | O=C(/C=C/c1cccnc1)/C=C/c1cccnc1 | -43.4% (active)
22 | CCCCCCNC(=O)Oc1ccc(/C(=C(\C)c2ccc(Cl)cc2)c2ccc(OCCN(CC)CC)cc2)cc1 | 44.3% (inactive)
23 | C/C(=C\c1ccccc1)C(O)C(=O)c1nc2ccc([N+](=O)[O-])cc2[nH]c1=O (stereo not given) | 83% (inactive)
24 | Cc1cc(C)c([O-])c(CN(C)CCN(C)Cc2cc(C)cc(C)c2[O-])c1.O=C([O-])c1cccc(C(=O)[O-])n1.[Ti+4] | -7.45% (active)
25 | Cc1nc2sc(C(=O)Nc3cccc(Cl)c3)c(N)c2cc1C(O)c1ccccc1 (stereo not given) | -40.9% (active)
26 | C=C1CCC2C(C)(CO)C(O)CCC2(C)C1C/C=C1/C(=O)OCC1Oc1ccccc1C (stereo not given) | 57.4% (inactive)
27 | CC[C@H](CO)Nc1nc(NCc2ccccc2)n2ncc(C(C)C)c2n1 | -38.2% (active)
28 | CC(=O)OCC1OC(n2cnc3c(=S)nc(N)[nH]c32)C(OC(C)=O)C1OC(C)=O (stereo not given) | 81.2% (inactive)
29 | O=C(CSc1nccc(Nc2cccc3ccccc23)n1)c1ccc(Cl)cc1 | 99.2% (inactive)
30 | COc1cc(C(=O)N2CCN(c3ccccc3OC)CC2)c(NC(=O)c2cnccn2)cc1OCc1ccccc1 | 47.5% (inactive)
31 | Nc1ccc(-c2ccc(N)c(S(=O)(=O)O)c2)cc1S(=O)(=O)O | 91.4% (inactive)
32 | Oc1cccc(CNC2CCCCC2)c1 | 107% (inactive)
33 | CCOc1ccc(Nc2ccnc3cc(Cl)ccc23)cc1 | -25.6% (active)
34 | COc1ccc(-c2cc(=O)oc3ccc(Cl)cc23)cc1F | -21.9% (active)
35 | COc1ccc(Cl)c(Nc2nc3ccccc3nc2NS(=O)(=O)c2cccc(NC(=O)C(C)(C)N)c2)c1 | 32.6% (inactive)
36 | COc1cc(/C=C/c2cc(/C=C/c3ccc(O)c(OC)c3)n(C(=O)Cc3ccccc3)n2)ccc1O | -9.93% (active)
37 | O=C(Nc1cccc2ccccc12)c1cc2c(cc1Br)OCO2 | 75.9% (inactive)
38 | CC1(c2ccc(Cl)cc2)OC(=O)CC(=O)O1 | 74.7% (inactive)
39 | NC1N=C(SCC(=O)N2CCN(c3cc4c(cc3F)c(=O)c(C(=O)O)cn4C3CC3)CC2)NC(=O)/C1=C/c1ccc(Cl)cc1 (stereo not given) | 102% (inactive)
40 | CCN(CC)C(=O)c1cccnc1 | 93.8% (inactive)
